# Assay results from the supplement of paper PMC7057948, “A genome-wide approach for identification and characterisation of metabolite-inducible systems” (Nature Communications, 2020).
# System: BadR/P_H16_RS27200 cyclohexanecarboxylate biosensor (pEH159)
# Experiment: relative induction of RFP reporter vs primary effector (background-corrected); higher = stronger activation of the biosensor
# Conditions: inducer concentration 5 mM; 6 h; Cupriavidus necator H16; minimal medium + 0.4% gluconate
# Description: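 C. necator H16 strains, each carrying one of 21 transcription factor/inducible promoter–mRFP biosensor plasmids, were grown in minimal medium in 96-well plates (robotic platform). Each was exposed to 46 structurally or metabolically related compounds at 5 mM at 30 °C. OD-normalised RFP fluorescence was read 6 h later and expressed as relative induction (%) = 100 × (FL compound − FL uninduced)/(FL primary inducer − FL uninduced); mean of n=4.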
# 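Further: RFP excited at 585 nm with emission read at 620 nm, culture medium blanks subtracted from fluorescence and absorbance prior to normalisation.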
row,Structure (SMILES),relative induction of RFP reporter [%]
1,Oc1ccccc1 [phenol],-0.423
2,O=C(O)/C=C/C(=O)O [fumarate],-0.161
3,O=C(O)C[C@H](O)C(=O)O [L-malate],-0.0424
4,N[C@@H](CC(=O)O)C(=O)O [L-aspartate],-0.282
5,Oc1cccc(O)c1 [resorcinol],0.33
6,Oc1ccccc1O [catechol],1.99
7,O=C(O)C(O)c1ccccc1 (stereo not given) [mandelic acid],0.747
8,O=C(O)c1cc(=O)c2ccccc2[nH]1 [kynurenate],-0.549
9,O=C(O)CC(=O)C(=O)O [oxaloacetate],-0.113
10,O=CC(=O)O [glyoxylate],-0.137
11,"NC(C(=O)O)c1ccccc1 (racemic) [D,L-2-phenylglycine]",-0.673
12,CCCC(=O)O [butyric acid],0.491
13,"O=C(O)/C=C\C=C/C(=O)O [cis,cis-muconate]",-0.641
14,O=C(O)C1=C[C@@H](O)[C@@H](O)[C@H](O)C1 [shikimate],0.552
15,OC[C@@H](O)[C@@H](O)[C@H](O)[C@H](O)CO [D-mannitol],-0.47
16,C[C@H](N)C(=O)O [L-alanine],-0.206
17,O=C(O)C(O)C(=O)O [tartronic acid],-0.292
18,"O=C(O)c1c(O)cccc1O [2,6-dihydroxybenzoate]",0.241
19,O=S(=O)(O)CCO [isethionate],0.494
20,CCC(=O)O [propanoate],-0.236

row,Structure (SMILES),relative induction of RFP reporter [%]
1,C[C@@H](O)C(=O)O [D-lactate],-0.262
2,"NCC(N)C(=O)O (stereo not given) [2,3-diaminopropanoate]",-0.224
3,O=c1[nH]cnc2nc[nH]c12 [hypoxanthine],-0.186
4,O=C(O)CNC(=O)c1ccccc1 [N-benzoylglycine],-0.675
5,Oc1ccc(O)cc1 [hydroquinone],4.02
6,O=C(O)CC(CC(=O)O)C(=O)O [tricarballylate],-0.288
7,O=C(O)CCC(=O)O [succinate],-0.371
8,C[C@H](O)C(=O)O [L-lactate],0.636
9,O=C(O)c1cccnc1 [nicotinate],-0.229
10,O=C(O)c1ccc(O)cc1 [4-hydroxybenzoate],0.236
11,N[C@@H](Cc1c[nH]c2ccccc12)C(=O)O [L-tryptophan],-0.253
12,NCC(O)C(=O)O (stereo not given) [3-amino-2-hydroxypropanoate],0.0183
13,Cn1cnc2c1c(=O)[nH]c(=O)n2C [theobromine],0.638
14,O=C(O)C1=CCCCC1 [cyclohexene-1-carboxylate],80.5
15,NC(=O)CC[C@H](N)C(=O)O [L-glutamine],-0.359
16,Cn1c(=O)c2c(ncn2C)n(C)c1=O [caffeine],-0.151
17,O=c1cc[nH]c(=O)[nH]1 [uracil],-0.342
18,CC(N)CC(=O)O (stereo not given) [3-aminobutanoate],-0.361
19,NCCS(=O)(=O)O [taurine],-0.635
20,NCC(=O)O [glycine],-0.419
